This is an account of results in PubChem BioAssay (NCI).

Test systems include NCI-H23 lung; NCI-H226 lung; NCI-H322M lung; HOP-62 NSCLC; NCI-H460 lung; HOP-92 NSCLC; NCI-H522 lung; A549/ATCC NSCLC; 786-0 renal; COLO 205 colon; DU-145 prostate; K-562 leukemia; MALME-3M melanoma; MDA-MB-231 breast; RXF 393 renal; SF-268 CNS; SF-295 CNS; SF-539 CNS; UACC-257 melanoma; M14 melanoma.
What all share (assay): NCI-60 one-dose screen, 48 h (100 = growth as untreated, 0 = no growth, -100 = all killed)
Holding throughout (conditions): 10 µM unless noted

The structures appear in SMILES notation. Compounds without any hit were thinned out: in the full panel of roughly 83,000, 20% have a hit.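 The test compound was applied at a single concentration to cells in 96-well plates for 48 hours, and percent growth was recorded.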 Unmarked numbers belong to inactive results. The source made the active and inactive calls. How the source made its calls: active means growth percent below 10; inactive means the rest.

With `C/C(=N\N=C1/SCC(=O)N1c1ccccc1)c1ccco1`, the growth is 99.4% with NCI-H23 lung; 124% in the assay on NCI-H226 lung; 89.8% in the assay on NCI-H322M lung; 137% in the assay on HOP-62 NSCLC; 123% with NCI-H460 lung; 63.3% with HOP-92 NSCLC. Further, the growth was 75.4% in the assay on NCI-H522 lung; 114% in the assay with A549/ATCC NSCLC; 52% in the assay on 786-0 renal; 130% with COLO 205 colon; 119% in the assay on DU-145 prostate; 96.4% with K-562 leukemia. Also, the growth was 82.1% in the assay on MALME-3M melanoma; 93.2% in the assay on MDA-MB-231 breast; 112% with RXF 393 renal; 91.6% in the assay on SF-268 CNS; 98.3% in the assay with SF-295 CNS; 118% in the assay on SF-539 CNS. Also, the growth was 118% with UACC-257 melanoma and 176% in the assay with M14 melanoma.
Take `COc1ccccc1N1CCN(CC(O)COc2c(Br)c(Br)c(Br)c3c2OC(C)(C)C3)CC1` (stereo not given): the growth was 48.8% with NCI-H23 lung; 45% with NCI-H226 lung; 59.9% with NCI-H322M lung; 66.1% in the assay with HOP-62 NSCLC; 15.1% in the assay on NCI-H460 lung; -28.9% (active) with HOP-92 NSCLC. The growth in the assay on NCI-H522 lung is 55.1%; with A549/ATCC NSCLC, 45.5%; in the assay on 786-0 renal, 6.05% (active); with COLO 205 colon, 58.6%; in the assay on DU-145 prostate, 97.2%; in the assay with K-562 leukemia, 11%. The growth is 67.2% in the assay with MALME-3M melanoma; 44.9% in the assay on MDA-MB-231 breast; 40.2% in the assay with RXF 393 renal; 131% with SF-268 CNS; 29.8% in the assay on SF-295 CNS; 94.1% in the assay with SF-539 CNS. Further, the values for the growth in the assay on UACC-257 melanoma and in the assay with M14 melanoma were 96.9% and 29.9%, respectively.
On to `CCN(CC)CCN1C(=O)c2c(c3c4ccccc4[nH]c3c3[nH]c4ccccc4c23)C1=O`, for which the growth is 85.6% in the assay with NCI-H23 lung; 86.6% in the assay on NCI-H226 lung; 66.6% with NCI-H322M lung; 64.7% with HOP-62 NSCLC; 69% with NCI-H460 lung; 86.4% in the assay on HOP-92 NSCLC. For the same compound, the growth with NCI-H522 lung was 69.4%; with A549/ATCC NSCLC, 82.2%; in the assay with 786-0 renal, 83.6%; in the assay with COLO 205 colon, 75.8%; in the assay with DU-145 prostate, 105%; in the assay with K-562 leukemia it was 17.8%. Besides, the growth with MALME-3M melanoma is 86.1%; in the assay with MDA-MB-231 breast, 83.8%; in the assay on RXF 393 renal, 83.6%; in the assay with SF-268 CNS it was 87.3%; with SF-295 CNS, 84.7%; with SF-539 CNS it was 88.8%. Further, the growth was 105% with UACC-257 melanoma and 79.5% with M14 melanoma.
As to `O=C(Nc1ccc(-n2ccc3c(NC(=O)c4ccccc4)ncnc32)cc1)Nc1ccc(Cl)c(C(F)(F)F)c1`, the growth in the assay with NCI-H23 lung was -28.2% (active); in the assay with NCI-H226 lung it was 8.8% (active); in the assay on NCI-H322M lung, 36%; in the assay on HOP-62 NSCLC, 20.1%; in the assay with NCI-H460 lung, -62.2% (active); in the assay with HOP-92 NSCLC it was -8.52% (active). In addition, the growth with NCI-H522 lung was -58.9% (active); with A549/ATCC NSCLC, -62.9% (active); in the assay with 786-0 renal it was 37%; in the assay with COLO 205 colon it was 17.4%; in the assay with DU-145 prostate, -22.7% (active); in the assay with K-562 leukemia it was 0.237% (active). The growth in the assay on MALME-3M melanoma is 15%; in the assay with MDA-MB-231 breast, 12%; in the assay on RXF 393 renal it was -56.9% (active); in the assay on SF-268 CNS, -15% (active); in the assay on SF-295 CNS, -37.6% (active); in the assay with SF-539 CNS, 13.5%. Also, the growth in the assay on UACC-257 melanoma is 7.73% (active); in the assay on M14 melanoma, 3.01% (active).
Turning to `COc1ccc(-n2c(-c3ccc(NC(=O)CCCl)cc3)nnc2-c2cc(OC)c(OC)c(OC)c2)cc1`, the growth is 54.8% with NCI-H23 lung; 68.8% in the assay with NCI-H226 lung; 59.4% with NCI-H322M lung; 54.8% in the assay with HOP-62 NSCLC; 7.54% (active) in the assay with NCI-H460 lung; 46.1% with HOP-92 NSCLC. Also, the growth with NCI-H522 lung was 43.8%; in the assay on A549/ATCC NSCLC, 30.2%; with 786-0 renal, 75.4%; with COLO 205 colon it was 8.54% (active); with DU-145 prostate it was 22.7%; with K-562 leukemia, 49.8%. Moreover, the growth with MALME-3M melanoma was 71.4%; with MDA-MB-231 breast it was 53.2%; in the assay with RXF 393 renal, 8.38% (active); in the assay on SF-268 CNS, 78.6%; in the assay on SF-295 CNS, 53.1%; in the assay with SF-539 CNS, 41.5%. In addition, the growth in the assay on UACC-257 melanoma was 52.1%; with M14 melanoma, 59.5%.
With `CC(=O)CC/C=C(\C)[C@H](O)[C@H](C)C(=O)O[C@H]1C[C@H](C)C=C2C=C[C@@]3(C)O[C@@H](O)CC(=O)[C@]3(C)[C@H]21`, the growth in the assay with NCI-H23 lung is -35.8% (active); with NCI-H226 lung, -50.5% (active); in the assay on NCI-H322M lung, -17.6% (active); with HOP-62 NSCLC, -31.8% (active); in the assay with NCI-H460 lung, -16.6% (active); in the assay with HOP-92 NSCLC, -32.5% (active). For the same compound, the growth is -43.4% (active) in the assay on NCI-H522 lung; -10.6% (active) in the assay on A549/ATCC NSCLC; -49.7% (active) in the assay with 786-0 renal; -45.6% (active) in the assay with COLO 205 colon; -22% (active) with DU-145 prostate; -8.89% (active) in the assay with K-562 leukemia. Also, the growth with MALME-3M melanoma is -82.5% (active); in the assay on MDA-MB-231 breast, -39.2% (active); with RXF 393 renal, -88% (active); in the assay with SF-268 CNS it was -21.5% (active); in the assay with SF-295 CNS, -22.7% (active); in the assay on SF-539 CNS, -35.2% (active). For the same compound, the growth in the assay with UACC-257 melanoma is -33.7% (active); with M14 melanoma, -84.2% (active).
Consider `CN(C)CC/C=C1\c2ccccc2Sc2ccc(Cl)cc21`, for which the growth in the assay on NCI-H23 lung is 80%; in the assay on NCI-H226 lung, 102%; in the assay with NCI-H322M lung, 72.1%; in the assay with HOP-62 NSCLC, 75.6%; with NCI-H460 lung it was 77.2%; in the assay with HOP-92 NSCLC, 36.7%. The growth in the assay on NCI-H522 lung is 67.5%; in the assay with A549/ATCC NSCLC, 74.9%; with 786-0 renal it was 58.2%; with COLO 205 colon, -40.1% (active); with DU-145 prostate it was 90.9%; in the assay with K-562 leukemia, 16.4%. Besides, the growth was 69.8% with MALME-3M melanoma; 69% with MDA-MB-231 breast; 41.2% in the assay on RXF 393 renal; 68.8% with SF-268 CNS; 75.4% with SF-295 CNS; 92.3% with SF-539 CNS. Moreover, the growth in the assay with UACC-257 melanoma is -54.4% (active); in the assay on M14 melanoma, -57.5% (active).
